# The list is not random: actives were taken first. Their share in the collection is about 2.4%.
# Pol kappa inh: DNA polymerase kappa (human) inhibition. 400,000 tested, 0.53% active. Potency, µM (highest dose often 107 µM), for inactives: at the top dose activity, negative = inhibition, most hits filed as inhibitors. Q9UBT6. purified Pol kappa, fluorescent DNA synthesis assay, 10 min; also: % is scaled to controls: 0 for no effect and ±100 for the full control effect
#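 Kinetic fluorescence screen: compound preincubated 15 min RT with 10 nM enzyme; 50 nM substrate (final) initiates; reads at 0/10 min.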
# POLH inh: inhibitors of human DNA polymerase eta. Q9Y253. recombinant Pol eta, fluorescent DNA replication assay. Potency, µM (top dose mostly 114 µM), for inactives: at the highest dose activity change, negative = inhibition, usual class: inhibitors. 390,000 tested, 1.2% active. AID 588591; also: % is scaled to controls: 0 for no effect and ±100 for the full control effect
# Target sequence (Q9Y253 whole entry, looked up): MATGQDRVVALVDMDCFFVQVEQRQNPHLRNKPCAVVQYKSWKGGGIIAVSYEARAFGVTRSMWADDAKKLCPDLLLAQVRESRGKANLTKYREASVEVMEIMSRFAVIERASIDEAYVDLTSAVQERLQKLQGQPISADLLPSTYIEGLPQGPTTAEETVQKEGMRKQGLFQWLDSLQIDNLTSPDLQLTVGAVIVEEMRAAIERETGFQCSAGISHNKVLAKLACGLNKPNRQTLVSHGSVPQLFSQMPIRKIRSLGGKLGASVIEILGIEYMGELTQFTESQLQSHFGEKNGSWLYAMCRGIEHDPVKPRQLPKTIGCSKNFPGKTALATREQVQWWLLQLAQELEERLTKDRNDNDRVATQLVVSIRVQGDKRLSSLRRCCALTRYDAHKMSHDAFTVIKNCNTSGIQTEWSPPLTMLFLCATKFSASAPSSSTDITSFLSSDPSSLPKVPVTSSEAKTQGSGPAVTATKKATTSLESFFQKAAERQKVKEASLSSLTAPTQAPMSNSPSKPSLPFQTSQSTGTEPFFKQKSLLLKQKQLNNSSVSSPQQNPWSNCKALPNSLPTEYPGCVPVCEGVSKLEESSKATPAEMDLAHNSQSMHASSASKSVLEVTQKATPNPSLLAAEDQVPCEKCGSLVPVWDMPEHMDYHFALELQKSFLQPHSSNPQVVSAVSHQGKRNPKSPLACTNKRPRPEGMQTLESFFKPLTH
#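 Fluorescent replication assay: 50 nM final substrate added after a 15 min room-temperature compound preincubation with 10 nM enzyme. Signal taken at 0 min and again at 10 min.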
# POLB inh: inhibitors of human DNA polymerase beta; P06746; Pol beta primer extension/strand displacement, fluorescence kinetic; Potency, µM (doses to about 114 µM), for inactives: at the top dose activity change, negative = inhibition, most hits filed as inhibitors; 340,000 tested, 1.3% active; also: % is scaled to controls: 0 for no effect and ±100 for the full control effect
#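 Curves were derived by four-parameter Hill fits of normalized qHTS data. The kinetic fluorescent primer-extension read was taken at 0 and 10 min after 50 nM substrate, following a 15 min room-temperature preincubation of 10 nM enzyme with compounds.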
# WRN inhibitor: inhibitors of human WRN helicase | Q14191 | WRN helicase unwinding, fluorescent forked duplex, kinetic | Potency, µM (titrated, usually from 114 µM), for the others: at the top dose activity change, negative = inhibition, usual class: inhibitors | 360,000 tested, 0.46% active | AID 651768; also: % is scaled to controls: 0 for no effect and ±100 for the full control effect; nearly all actives have a fitted effect of over 55% in size
#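 WRN at 20 nM final preincubated with compound 15 min at room temperature; reaction started with 100 nM fluorophore/quencher forked duplex oligonucleotide and 2 mM ATP final. Unwinding followed kinetically by red fluorescence (ex 525, em 598 nm).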
# POLI inh: blocks human DNA polymerase iota activity; 390,000 tested, 1% active; AID 588590; Q9UNA4; Pol iota fluorescent replication assay, 10 min; Potency, µM (series often up to 115 µM), without a hit: at the top dose activity, negative = inhibition, most hits filed as inhibitors
#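 Fluorescent replication assay read twice, at 0 min and 10 min after adding 50 nM (final) substrate. Enzyme (10 nM) and compounds were first incubated 15 min at room temperature; enzyme-free buffer wells were negative controls.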
# FEN1 inhibitor: human FEN1 inhibition; Potency, µM (doses to about 114 µM), for inactives: at the top dose activity change, negative = inhibition, actives largely listed as inhibitors; P39748; 390,000 tested, 0.35% active; Recombinant FEN1 flap cleavage, fluorescence, 15 min; AID 588795; also: % is scaled to controls: 0 for no effect and ±100 for the full control effect; nearly all actives have a fitted effect of over 65% in size
#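 Reaction started by adding substrate (50 nM final) to 10 nM enzyme after 15 min room-temperature compound preincubation. Reads at 0 and 15 min, with data normalized and fitted to a four-parameter Hill equation.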
# * marks the source's active call; other numbers are inactive results; u = inconclusive; x = no result given; [ ] = another dose, or the depositor's remark. Calls follow the shape of the dose curve; as a rule, active = well fitted curve in the direction sought with a large enough effect; inconclusive = small, poorly fitted or top-dose-only effect, or another doubt; inactive = no such curve, though single readings can be large; an effect the other way counts as inactive or inconclusive. Potency is read from the fitted curve at half-maximal effect.
SMILES,Pol kappa inh,POLH inh,POLB inh,WRN inhibitor,POLI inh,FEN1 inhibitor
Cc1ccc(-c2cc(C(=O)Nc3ccccc3C(N)=O)c3ccccc3n2)o1,-20%,50µM*,x,u,u,-26%
CC(C)(C)N1C(=O)Cc2c1nc(N)c1c(N)nc(N3CCCCC3CO)c(C#N)c21 (centres undefined),-10%,u,0%,u,20µM*,-3%
Cc1[nH]c2ccccc2c1C(=O)COC(=O)C1CC(=O)N(Cc2ccco2)C1 (centres undefined),-24%,10%,-1%,-4%,-2%,-1%
CC(=O)C1=C(O)C(=O)N(c2ccc(Br)cn2)C1c1ccccc1[N+](=O)[O-] (centres undefined),-6%,-3%,0%,10%,23%,14%
CCN(CC)S(=O)(=O)c1ccc(S(=O)(=O)N(CC(=O)Nc2ccccc2)Cc2ccco2)cc1,-13%,1%,u,-6%,u,-3%
Cc1nc2cnc(N3CCOCC3)nc2n(C)c1=O,-5%[60.1 µM],x,x,x,x,x
O=S(=O)(Nc1cc(Sc2cccc3cccnc23)c(O)c2ccccc12)c1ccc(F)cc1,-13%,-3%,10%,22µM*,u,u
Cc1nc2ccc(-c3nc4ccccc4[nH]3)cc2[nH]1,-37%,-4%,13µM*,-11%,u,-7%
Cc1cc(C(=O)COC(=O)c2ccc([N+](=O)[O-])o2)c(C)n1CC1CCCO1 (centres undefined),-31%,-29%,u,7%,u,u
Cc1c(Cl)c([N+](=O)[O-])nn1CC(=O)NCc1ccco1,0%,-12%,24%,3%,12%,-2%
O=c1[nH]c(CN2CCN(c3ccccn3)CC2)nc2c(Br)cc(Br)cc12,-16%,-2%,8%,6%,16%,-1%
COc1ccc(-c2nn(-c3ccccc3)cc2C(=O)Nc2cccc(C(=O)O)c2)cc1[N+](=O)[O-],-26%,-12%,35µM*,u,-17%,u
O=C1C2CC=C(Cl)CC2C(=O)N1c1ncn[nH]1 (centres undefined),-3%,22µM*,28µM*,-14%[57.1 µM],u,-5%
CCN(C(=O)CN1CCN(c2ccc(O)cc2)CC1)c1c(N)n(Cc2ccccc2)c(=O)[nH]c1=O,-36%,12%,45µM*,-13%,u,0%
O=C(N/N=C/c1cccnc1)c1cc2c(ccc3ccccc32)o1,-41%,u,11µM*,-26%,u,u
O=C(NC(=S)Nc1ccc2c(c1)OCCO2)c1ccco1,-4%,2%,-2%,-11%,1%,-17%
CCN1C(=O)Cc2cc(S(=O)(=O)NCCc3ccccc3)ccc21,-4%,-5%,7%,2%,32%,-13%
CCOc1ccc(C(=O)NCCc2cnc[nH]2)cc1OCC,2%,-16%,5%,-5%,-3%,5%
O=C(/C=C/c1ccco1)Nc1ccc2nc3n(c(=O)c2c1)CCCC3,-7%,16%,-21%,-9%[11.6 µM],71µM*,-18%
O=C(O)COc1ccccc1/C=N/NC(=O)c1cc2ccccc2cc1O,u,-5%,-11%,-8%[11.6 µM],14µM*,-18%
O=C(c1nc2ccc(Cl)cn2c1CN1CCCC1)N1CCc2ccccc2C1,u,32µM*,u,-11%[11.6 µM],18µM*,-20%
CCCCCCc1cc2cc(C(N)=O)c(=N)oc2cc1O,x,x,32µM*,x,x,x
O=[N+]([O-])c1c(NCCCO)cc(SCc2ccco2)c2nonc12,-5%,13%,50µM*,-36%,4%,u
O=C(O)/C(CC(=O)c1ccc(Cl)cc1)=N/Nc1ccc([N+](=O)[O-])cc1[N+](=O)[O-],u,89µM*,u,-14%[11.6 µM],u,-15%
Nc1cc(C(=O)O)c(N)c2c1C(=O)c1ccccc1C2=O,u,20µM*,u,u,20µM*,35µM*
SMILES,Pol kappa inh,POLH inh,POLB inh,WRN inhibitor,POLI inh,FEN1 inhibitor
COC(=O)Cn1c(=O)c2c(n(Cc3ccccc3)c1=O)N/C(=C/c1ccc(OC)cc1)C2=O,-17%,-16%,-27%,-7%,23%,14%
CCOc1ccc(Nc2oc(-c3ccco3)nc2C#N)cc1,-2%,-9%,18%,-5%,-3%,-2%
CCCOC(=O)CSC1=C(C#N)C(c2ccccc2OCC)C(C#N)C(=O)N1 (centres undefined),-9%,7%,u,-14%,u,-2%
COc1ccc(NS(=O)(=O)c2ccc(O)c(NC(=O)c3cc4c(C)nn(-c5ccc(F)cc5)c4s3)c2)cc1,u,20µM*,10µM*,u,28µM*,56µM*
COC(=O)CSc1cc(SCC(=O)OC)c(C#N)c(SCC(=O)OC)c1,-7%,-9%,21%,-8%,-2%,-20%
O=S(=O)(O)c1ccc2c(N=Nc3ccc(S(=O)(=O)O)c4ccccc34)c(O)c(S(=O)(=O)O)cc2c1,45µM*,x,x,x,45µM*,10µM*
CCCCN(CC)C(=O)c1cc2c(=O)n3ccccc3nc2n1C,-28%,-12%,45µM*,x,-25%,0%
COC(=O)CCCC1=CC2=CC(=O)C(C)(OC(=O)C3CCCC3)C(=O)C2=CO1 (centres undefined),u,20µM*,45µM*,u,22µM*,u
CCN(CC)S(=O)(=O)c1cccc(N=NC2=C(O)CCCC2=O)c1,-12%,-6%,-10%,1%,37%,-4%
Cc1ccc(C(=O)NCc2ccco2)cc1S(=O)(=O)N1CCCCC1,u,u,40µM*,-23%[57.1 µM],u,-8%
COc1ccc(Cl)cc1C(=O)NCCN(C)C,-23%,7%,14%,-8%,10%,-3%
CS(=O)(=O)Nc1cccc(-c2cn3c(n2)SCC3)c1,32µM*,-3%,0%,-11%,u,20µM*
O=C1c2ccc(O)c(O)c2C(=O)c2c(O)ccc(O)c21,2.8µM*,x,x,x,x,x
CCOC(=O)c1c(-c2ccccc2)csc1NC(=O)c1nc(S(=O)(=O)CC)ncc1Cl,17%,-3%,8%,x,-2%,1%
Cc1cc(S(=O)(=O)NC2CCCCC2)c(C)s1,-21%,-1%,4%,-3%,2%,2%
O=C(CS(=O)CC(=O)Nc1cnc2ccccc2c1)Nc1ccc(Cl)cc1 (centres undefined),-29%,u,50µM*,-8%[57.1 µM],u,5%
COC(=O)c1ccc2c(c1)C(C)(C)C(/C=C/c1ccc(O)cc1)=[N+]2C,28µM*,17%,u,50µM*,25µM*,45µM*

# High-throughput results as filed in PubChem BioAssay.
